Results filed as inconclusive are left out. Where a call stands in place of a potency, no number is given. Calls of active or inactive are those of the source. Unless noted, calls come from the whole dose curve; as a rule, active = well fitted curve in the direction sought with a large enough effect in the repeat runs; inconclusive = weak or mixed curves; inactive = no such curve, though single readings can be large; an effect the other way counts as inactive or inconclusive.
Assays:
[1] = qHTS assay to identify small molecule antagonists of the estrogen related receptor (ERR) signaling pathway from Tox21 library - cell viability counter screen (AID 1224834); note: nearly all actives have a fitted effect of over 30% in size
Procedure, shortened: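 Viability readout (CellTiter-Fluor fluorescence, 30 min at 37 C) multiplexed with the ERR assay; cells treated 17.5 h at 37 C with compounds delivered in DMSO.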

[2] = target: Luciferin 4-monooxygenase (Photinus pyralis) (UniProt P08659); assay: qHTS assay to identify small molecule inhibitors of firefly luciferase (AID 1224835); note: series mostly up to about 120 µM; nearly all actives have a fitted effect of over 25% in size
Chain of Luciferin 4-monooxygenase (Photinus pyralis) (P08659 whole entry, looked up): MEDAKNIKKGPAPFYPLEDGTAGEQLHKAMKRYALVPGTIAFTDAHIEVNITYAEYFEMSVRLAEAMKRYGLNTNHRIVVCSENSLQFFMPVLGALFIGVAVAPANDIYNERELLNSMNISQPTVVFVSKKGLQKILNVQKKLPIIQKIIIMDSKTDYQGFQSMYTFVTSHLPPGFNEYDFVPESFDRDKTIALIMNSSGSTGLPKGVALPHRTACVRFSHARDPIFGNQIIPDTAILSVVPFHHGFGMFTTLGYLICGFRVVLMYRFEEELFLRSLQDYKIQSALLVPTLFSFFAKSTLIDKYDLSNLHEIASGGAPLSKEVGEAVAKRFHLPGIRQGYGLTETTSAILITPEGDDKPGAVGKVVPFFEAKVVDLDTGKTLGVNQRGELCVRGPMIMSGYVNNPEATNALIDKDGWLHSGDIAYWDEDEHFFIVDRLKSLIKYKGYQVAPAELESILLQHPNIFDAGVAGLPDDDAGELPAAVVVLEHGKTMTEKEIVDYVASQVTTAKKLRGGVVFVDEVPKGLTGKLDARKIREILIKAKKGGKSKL
Procedure, shortened: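 Inhibition of purified Photinus luciferase is measured by luminescence. Substrate levels (D-luciferin, ATP) sit at their KM values. Each compound is tested in a concentration series.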

[3] = qHTS assay to identify small molecule agonists of the constitutive androstane receptor (CAR) signaling pathway - cell viability counter screen (AID 1224836); note: series mostly up to about 92 µM; nearly all actives have a fitted effect of over 45% in size
Procedure, shortened: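 Cells were seeded and incubated 4 hrs. Compounds were added across 15 concentrations together with PK11195 at 0.75 uM final. Plates were incubated 23 hrs at 37 C. CellTiter-Fluor was added and fluorescence measured.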

[4] = qHTS assay to identify small molecule antagonists of the constitutive androstane receptor (CAR) signaling pathway - cell viability counter screen (AID 1224837); note: series mostly up to about 92 µM; nearly all actives have a fitted effect of over 45% in size
Procedure, shortened: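 Fluorescence from CellTiter-Fluor served as the viability signal. Human hepatoma HepG2 cells stably bearing hCAR and CYP2B6-2.2kb received compound plus CITCO (50 nM final) for 23 hr.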

[5] = target: Nuclear receptor subfamily 1 group I member 3 (Homo sapiens) (UniProt Q14994); assay: qHTS assay to identify small molecule antagonists of the constitutive androstane receptor (CAR) signaling pathway (AID 1224838);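 note: HepG2 cells stably expressing hCAR with CYP2B6 luciferase reporter stimulated by CITCO; nearly all actives have a fitted effect of over 40% in size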
Chain of Nuclear receptor subfamily 1 group I member 3 (Homo sapiens) (Q14994 whole entry, looked up): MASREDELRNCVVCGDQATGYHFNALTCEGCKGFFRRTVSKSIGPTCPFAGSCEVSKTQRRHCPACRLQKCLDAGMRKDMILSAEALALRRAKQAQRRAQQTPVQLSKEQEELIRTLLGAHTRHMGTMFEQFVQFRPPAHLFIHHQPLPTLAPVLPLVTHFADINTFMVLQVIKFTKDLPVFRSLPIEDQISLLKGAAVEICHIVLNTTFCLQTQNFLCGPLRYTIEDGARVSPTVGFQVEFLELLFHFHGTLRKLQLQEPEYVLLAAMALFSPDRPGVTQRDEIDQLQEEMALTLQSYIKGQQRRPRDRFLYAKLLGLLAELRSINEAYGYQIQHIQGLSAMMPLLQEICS
Procedure, shortened: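 Quantitative HTS in double-stable HepG2-CYP2B6-hCAR cells. After 4 h plating, cells get compound (15 concentrations) and CITCO at 50 nM final, incubate 24 h at 37 C, then ONE-Glo luminescence is read.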

[6] = target: Nuclear receptor subfamily 1 group I member 3 (Homo sapiens) (UniProt Q14994); assay: qHTS assay to identify small molecule agonists of the constitutive androstane receptor (CAR) signaling pathway (AID 1224839); note: nearly all actives have a fitted effect of over 15% in size; note: potency is the fitted concentration of half-maximal effect
Procedure, shortened: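 Cells were plated and incubated 4 hrs, then dosed with compounds at 15 concentrations. PK11195 was added to 0.75 uM final. After 24 hrs at 37 C, luciferase luminescence was measured.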

[7] = qHTS assay to identify small molecule antagonists of the estrogen related receptor signaling pathway with the pleiotropic PPARgamma coactivator (PGC) from Tox21 10K library - cell viability counter screen (AID 1224840; active = well fitted cell-killing curve with a large enough effect in the repeat runs, not every such curve was filed as active; note: nearly all actives have a fitted effect of over 40% in size)
Procedure, shortened: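 Compounds in DMSO, alongside positive and negative controls, were pinned onto PGC/ERR cells (2,000 per well). Exposure lasted 17.5 hours at 37 C, followed by a 30-minute CellTiter-Fluor incubation and fluorescence reading.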

[8] = qHTS assay to identify small molecule antagonists of the estrogen related receptor signaling pathway with the pleiotropic PPARgamma coactivator (PGC) from Tox21 10K library (AID 1224841; call rule not given here; note: series mostly up to about 92 µM; actives are mostly falling curves and most rising ones were filed inactive; nearly all actives have a fitted effect of over 50% in size)
Procedure, shortened: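 Compound exposure ran 18 hours at 37 C in PGC/ERR cells (2,000/well) that had first rested 6 hours in a 37 C/5% CO2 incubator. Luciferase activity was then detected with One-Glo after a 30-minute room-temperature step.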

[9] = qHTS assay to identify small molecule agonists of the estrogen related receptor signaling pathway with the pleiotropic PPARgamma coactivator (PGC) from Tox21 10K library (AID 1224842); note: nearly all actives have a fitted effect of over 15% in size
Procedure, shortened: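 Luminescence from One-Glo (30 min, room temperature) measured after PGC/ERR cells had 18 h at 37 C with pinned compound (23 nL in DMSO). Cells had been seeded at 2,000 per well and pre-incubated 6 h.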

[10] = target: Thyrotropin receptor (Homo sapiens) (UniProt P16473); assay: qHTS assay to identify small molecule agonists of the thyroid stimulating hormone receptor (TSHR) signaling pathway (AID 1224843; calls by dose curve; note: nearly all actives have a fitted effect of over 45% in size)
Chain of Thyrotropin receptor (Homo sapiens) (P16473 whole entry, looked up): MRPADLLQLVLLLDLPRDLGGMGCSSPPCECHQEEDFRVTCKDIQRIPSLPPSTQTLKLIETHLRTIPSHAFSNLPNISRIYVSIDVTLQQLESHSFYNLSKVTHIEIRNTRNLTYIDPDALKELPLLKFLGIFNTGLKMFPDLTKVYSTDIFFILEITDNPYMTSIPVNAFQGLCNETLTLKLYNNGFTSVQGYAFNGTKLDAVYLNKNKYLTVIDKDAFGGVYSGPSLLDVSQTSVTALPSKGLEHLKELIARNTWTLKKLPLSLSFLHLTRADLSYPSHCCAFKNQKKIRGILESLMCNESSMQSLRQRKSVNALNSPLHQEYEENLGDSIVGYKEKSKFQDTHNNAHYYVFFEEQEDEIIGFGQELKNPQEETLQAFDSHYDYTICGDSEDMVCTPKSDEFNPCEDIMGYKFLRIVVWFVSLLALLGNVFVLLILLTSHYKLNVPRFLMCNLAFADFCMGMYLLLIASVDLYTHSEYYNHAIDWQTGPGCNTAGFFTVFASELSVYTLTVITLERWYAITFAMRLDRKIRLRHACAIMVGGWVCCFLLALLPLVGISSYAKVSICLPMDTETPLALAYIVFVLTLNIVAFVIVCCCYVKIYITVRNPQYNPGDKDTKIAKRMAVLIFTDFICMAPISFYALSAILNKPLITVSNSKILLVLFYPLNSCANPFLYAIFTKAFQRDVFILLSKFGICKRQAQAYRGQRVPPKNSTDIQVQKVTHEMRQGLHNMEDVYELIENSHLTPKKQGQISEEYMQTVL
Procedure, shortened: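 Screening of the Tox21 10K collection used HEK293 cells engineered with TSHR at 800 cells per well. After a 30-min room-temperature compound exposure, HTRF cAMP reagents were added and fluorescence recorded 1 h later.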

SMILES | Potency [1] | Potency [2] | Potency [3] | Potency [4] | Potency [5] | Potency [6] | Potency [7] | Potency [8] | outcome [9] | Potency [10]
ClCCOCOCCCl | inactive | inactive | inactive | inactive | inactive | inactive | inactive | inactive | inactive | inactive
N#CCBr | inactive | inactive | inactive | inactive | inactive | inactive | inactive | inactive | inactive | inactive
CCC(C)n1c(=O)[nH]c(C)c(Br)c1=O (centres undefined) | inactive | inactive | inactive | inactive | inactive | inactive | inactive | inactive | inactive | inactive
ClC(Cl)C(Cl)Cl | inactive | inactive | inactive | inactive | inactive | inactive | inactive | – | – | –
C=C(C)CN(CC)c1c([N+](=O)[O-])cc(C(F)(F)F)cc1[N+](=O)[O-] | inactive | inactive | inactive | inactive | inactive | inactive | inactive | inactive | inactive | –
CCC#N | inactive | inactive | inactive | inactive | inactive | inactive | inactive | inactive | inactive | inactive
N#CCNCC#N | inactive | inactive | inactive | inactive | inactive | inactive | inactive | inactive | inactive | inactive
C[C@@H]1CN(C2CCC(C#N)(c3ccc(F)cc3)CC2)CC[C@]1(C(=O)O)c1ccccc1 (some centres undefined) | inactive | inactive | inactive | inactive | inactive | inactive | inactive | inactive | inactive | inactive
ClC(Br)Br | inactive | inactive | inactive | inactive | inactive | inactive | inactive | inactive | inactive | inactive
CC(Cl)(Cl)[N+](=O)[O-] | inactive | inactive | inactive | inactive | inactive | inactive | inactive | inactive | inactive | inactive
OC(c1ccc(F)cc1)(c1cncnc1)c1ccccc1Cl (centres undefined) | inactive | inactive | inactive | inactive | inactive | inactive | inactive | – | – | –
CCC(Cl)[N+](=O)[O-] (centres undefined) | inactive | inactive | inactive | inactive | inactive | inactive | inactive | inactive | inactive | inactive
N#Cc1c(Cl)cccc1Cl | inactive | inactive | inactive | inactive | inactive | inactive | inactive | inactive | inactive | –
CC1(C)CON(Cc2ccccc2Cl)C1=O | inactive | inactive | inactive | inactive | inactive | 48.6 µM (active) | inactive | – | – | –
CCOc1nc(C(Cl)(Cl)Cl)ns1 | inactive | inactive | inactive | inactive | inactive | inactive | inactive | inactive | inactive | inactive
COCC(=O)N(c1c(C)cccc1C)N1CCOC1=O | inactive | inactive | inactive | inactive | inactive | inactive | inactive | inactive | inactive | –
CN(N=O)C(N)=O | inactive | inactive | inactive | inactive | inactive | inactive | inactive | – | – | –
N#CC(Cl)(Cl)Cl | inactive | inactive | inactive | inactive | inactive | inactive | inactive | – | – | –
CNC(=O)Oc1ccccc1C1OCCO1 | inactive | inactive | inactive | inactive | inactive | inactive | inactive | inactive | inactive | –
CCOC(=O)/C=C(C)/C=C/C[C@@H](C)CCCC(C)C | inactive | inactive | inactive | inactive | inactive | inactive | inactive | – | – | –
Cc1nnc2n1-c1sc(CCC(=O)N3CCOCC3)cc1C(c1ccccc1Cl)=NC2 | inactive | inactive | inactive | inactive | inactive | inactive | inactive | inactive | inactive | inactive
CCOP(=S)(OCC)SCSc1ccc(Cl)cc1 | inactive | inactive | inactive | inactive | inactive | 27.3 µM (active) | inactive | – | – | –
CC1(C)COP(Oc2ccccc2)OC1 | inactive | inactive | inactive | inactive | inactive | inactive | inactive | inactive | inactive | inactive
O=CNC(N1CCN(C(NC=O)C(Cl)(Cl)Cl)CC1)C(Cl)(Cl)Cl (centres undefined) | inactive | inactive | inactive | inactive | inactive | inactive | inactive | inactive | inactive | inactive
CCS(=O)(=O)C(C)(C)S(=O)(=O)CC | inactive | inactive | inactive | inactive | inactive | inactive | inactive | inactive | inactive | inactive
CCCCOC(=O)[C@@H](C)Oc1ccc(Oc2ccc(C#N)cc2F)cc1 | inactive | inactive | inactive | inactive | inactive | inactive | inactive | inactive | inactive | –
